Activity calls are given as the source filed them. How the source made its calls: active means hit-call score of the fitted dose curve at least 0.9, where 1 is the maximum; inactive means score below 0.9.

The nature of the test: ATG_VDRE_CIS: Attagene CIS-FACTORIAL HepG2 Assay for human Vitamin D Receptor Element (VDRE) (AID 2282968). The conditions noted are these: HepG2 VDRE cis-reporter transcription, actives raise or lower the signal. The method, then: ATG_CIS is a cell-based, multiplexed-readout assay that uses HepG2, a human liver cell line, with measurements taken at 24 hours after chemical dosing in a 24-well plate.ATG_VDRE_CIS is one of 52 assay component(s) measured or calculated from the ATG_CIS assay. It is designed to make measurements of mRNA induction, a form of inducible reporter, as detected with fluorescence intensity signals by Reverse transcription polymerase chain reaction (RT-PCR) and Capillary electrophoresis technology.Data from the assay component ATG_VDRE_CIS was analyzed into 1 assay endpoint. This assay endpoint, ATG_VDRE_CIS, was analyzed with bidirectional fitting relative to DMSO as the negative control and baseline of activity. Using a type of inducible reporter, measures of mRNA for gain or loss-of-signal activity can be used to understand the reporter gene at the transcription factor-level as they relate to the gene VDR. Furthermore, this assay endpoint can be referred to as a primary readout, because this assay has produced multiple assay endpoints where this one serves a reporter gene function. To generalize the intended target to other relatable targets, this assay endpoint is annotated to the nuclear receptor intended target family, where the subfamily is non-steroidal.
Human liver HepG2 cells are transiently transfected with multiple reporter transcription units (MRTUs) in 6-well plates using FuGene 6 reagent (Roche; 3 ml FuGene/1 mg DNA). The MRTU constructs are regulated by a cis-regulating element (promoter). […] A major difference between the CIS and TRANS system is that in CIS activities of endogenous TFs are measured, whereas the TRANS assay evaluates changes in activities of exogenous, chimeric NR-Gal4 proteins. […] At the end of 24 hour incubation, total RNA was isolated using TriZol reagent (Invitrogen). The isolated RNA is then reverse-transcribed using oligo(dT) primer and Mo-MLV reverse transcriptase (Invitrogen) with DNAse I (Ambion) treatment for 30 min. The one-tenth of the produced cDNA was amplified by PCR using Taq DNA polymerase (Invitrogen) and two reporter sequence-specific primers. The PCR products were fluorescently labeled by primer extension with 6-arboxyfluorescein (6-FAM) 5'-labeled reporter sequence-specific primer (2 min at 95 C, 20 s at 68 C and 10 min at 72 C) and these products were digested with 5U of HpaI (New England Biolabs) for 2h at 37 C. The fragments were purified using Qiaquick PCR columns (Qiagen), analyzed on an ABI 3130xL genetic analyzer (Applied Biosystems) with peak positions identified by using a set of X-rhodamine (ROX)-labeled MapMarker1000 molecular weight standards (BioVentures). The raw capillary electrophoresis data was processed using Attagraph software (Attagene).
As to `C[N+](C)(C)CCO`, the result was inactive.

As to `O=C(OCc1ccccc1)c1ccccc1O`, the compound was classed as inactive.

As to `CCCCCCCOC(C)=O`, the result was inactive.

`CC(C)N1C(=O)c2ccccc2C1=O`: the compound was called inactive.

On to `CCC(C)(C)C1CCC(=O)CC1`, for which the result was inactive.

Turning to `CN1CCc2cccc3c2[C@H]1Cc1ccc(O)c(O)c1-3`, the compound was classed as inactive.

Regarding `CC(=O)CCC=C(C)CCC=C(C)C`, the concentration at half-maximal activity (AC50) is 7.02 µM (active).

For `Cc1ccccc1S`, the compound was classed as inactive.

Turning to `COC(=O)c1ccc(C(=O)OC)cc1`, the compound was called inactive.

Turning to `CCCCCCCCCCCCCC(=O)OCC`, the compound was classed as inactive.

For `C=CC(=O)OCC(CO)(COC(=O)C=C)COC(=O)C=C`, the concentration at half-maximal activity (AC50) is 0.708 µM (active).

For the compound `CC(C)=CC(=O)O`, the compound was classed as inactive.

`O=C1OC2(c3ccc(O)cc3Oc3cc(O)ccc32)c2ccccc21`: the compound was called inactive.

`CC(C)(O)CCc1ccccc1`: the compound was classed as inactive.

In the case of `CCCCCCCCSCc1cc(C)c(O)c(CSCCCCCCCC)c1`, the call was inactive.

Turning to `CCCCCCCCCC(=O)OCC`, the concentration at half-maximal activity (AC50) was 44.1 µM (active).

For `C=CC(C)CCCC(C)(C)O` (stereo not given), the compound was called inactive.

For `NCCN1CCNCC1`, the compound was classed as inactive.

For `O=C(O)c1ccco1`, the result was inactive.

In the case of `c1coc(CNc2ncnc3nc[nH]c23)c1`, the compound was called inactive.

In the case of `CCNC(=S)NCC`, the outcome was inactive.

In the case of `CCCCN(CCO)CCO`, the result was inactive.

For `C=CC(O)CCCCC` (stereo not given), the AC50 was 48.4 µM (active).

Take `CC1=CCC(C(C)(C)O)CC1` (stereo not given): the outcome was inactive.

Turning to `CC(=O)CC(=O)N(C)C`, the compound was classed as inactive.

`CC(C)COC(=O)c1ccccc1O`: the call was inactive.

On to `CC(=O)OC/C=C(C)/C=C/C=C(C)/C=C/C1=C(C)CCCC1(C)C`, for which the half-maximal activity concentration (AC50) is 0.946 µM (active).

Regarding `CC(=O)c1cccnc1`, the call was inactive.

Turning to `CCC(C)C1CCCCC1=O` (stereo not given), the compound was called inactive.

As for `S=c1[nH][nH]c(=S)s1`, the outcome was inactive.

On to `CCCCCCOc1ccc(O)cc1`, for which the half-maximal activity concentration (AC50) is 33.4 µM (active).

With `O=S1(=O)CC(Cl)(Cl)C(Cl)(Cl)C1`, the AC50 was 3.71 µM (active).

For `CCOC(=O)C=Cc1ccccc1`, the call was inactive.

On to `CC1=CC[C@@H](C(C)(C)O)CC1`, for which the compound was called inactive.

Regarding `CCC(C)COC(=O)CC(C)C` (stereo not given), the call was inactive.

Turning to `CCCCCc1cccc(=O)o1`, the compound was classed as inactive.

Regarding `C=CCCCCCCCCC(=O)OCC`, the outcome was inactive.

Turning to `CCC(C)(C)C1CCC(OC)CC1` (stereo not given), the outcome was inactive.

As for `C=CCOCC(O)CO` (stereo not given), the call was inactive.

As to `CC(CO)(CO)[N+](=O)[O-]`, the compound was called inactive.

Usually AC50 stands for the concentration at which the activity in the assay is half-maximal.

The values are drawn from PubChem BioAssay (EPA / NIEHS).
